Screens from PubChem BioAssay.
JMJD2A Tudor: blocks the human JMJD2A Tudor domain; O75164; 390,000 compounds, 4.4% hits; Potency, µM (highest dose often 114 µM), for the others: at the top dose activity change, negative = inhibition, actives largely listed as inhibitors; AlphaScreen JMJD2A-Tudor / H3K4me3 peptide binding; further: on the % scale 0 is the no-effect control and ±100 the full control effect; nearly all actives have a fitted effect of over 50% in size
HP1b binding inh: inhibitors of HP1-beta chromodomain binding to methylated histone tails; P83916; AlphaScreen HP1-beta / biotin-H3K9me3 peptide binding; Potency, µM (doses to about 114 µM), without a hit: top-dose activity change, negative = inhibition, usual class: inhibitors; 390,000 compounds, 0.56% hits; AID 540317; further: nearly all actives have a fitted effect of over 70% in size
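Compound inhibition of the preformed complex between 50 nM HP1-beta and 50 nM biotinylated H3K9me3 peptide was read by AlphaScreen. Buffer was PBS pH 7.4 with 0.01% Tween-20. Incubations ran 30 min at room temperature, with 10 ug/mL donor/acceptor beads.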
G9a inh: G9a (human) methyltransferase inhibition; G9a H3K9 monomethylation, AlphaScreen, 2 h; Potency, µM (highest dose often 102 µM), for inactives: at the highest dose activity, negative = inhibition, most hits filed as inhibitors; 350,000 compounds, 8.8% hits; further: on the % scale 0 is the no-effect control and ±100 the full control effect; nearly all actives have a fitted effect of over 75% in size
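Using a bead-based AlphaScreen, monomethylated H3K9 product from 2 h room-temperature reactions (G9a 20 nM, peptide 500 nM, SAM 20 uM) was detected with 0.5 ug/mL rabbit anti-H3K9me1 antibody.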
BAZ2B inh: inhibitors of human BAZ2B bromodomain. 360,000 compounds, 4.4% hits. Q9UIF8. AlphaScreen BAZ2B-H3K14Ac peptide displacement. AID 504333. Potency, µM (titrated, usually from 114 µM), for the others: at the highest dose activity change, negative = inhibition, usual class: inhibitors; further: on the % scale 0 is the no-effect control and ±100 the full control effect; nearly all actives have a fitted effect of over 60% in size
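Inhibition is scored as reduced AlphaScreen emission. The BAZ2B/b-H3(5-23)K14Ac complex (50 nM each) in PBS pH 7.4, 0.01% Tween-20 meets compound (up to 110 uM) for 30 min at RT before bead addition.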
L3MBTL1 inh: blocks human L3MBTL1; Q9Y468; AlphaScreen L3MBTL1–H3K9me1 peptide binding; Potency, µM (series often up to 57.1 µM), without a hit: at the top dose activity, negative = inhibition, usual class: inhibitors; 230,000 compounds, 0.66% hits; AID 485360; further: on the % scale 0 is the no-effect control and ±100 the full control effect; nearly all actives have a fitted effect of over 60% in size
Target sequence (Q9Y468 whole entry, looked up): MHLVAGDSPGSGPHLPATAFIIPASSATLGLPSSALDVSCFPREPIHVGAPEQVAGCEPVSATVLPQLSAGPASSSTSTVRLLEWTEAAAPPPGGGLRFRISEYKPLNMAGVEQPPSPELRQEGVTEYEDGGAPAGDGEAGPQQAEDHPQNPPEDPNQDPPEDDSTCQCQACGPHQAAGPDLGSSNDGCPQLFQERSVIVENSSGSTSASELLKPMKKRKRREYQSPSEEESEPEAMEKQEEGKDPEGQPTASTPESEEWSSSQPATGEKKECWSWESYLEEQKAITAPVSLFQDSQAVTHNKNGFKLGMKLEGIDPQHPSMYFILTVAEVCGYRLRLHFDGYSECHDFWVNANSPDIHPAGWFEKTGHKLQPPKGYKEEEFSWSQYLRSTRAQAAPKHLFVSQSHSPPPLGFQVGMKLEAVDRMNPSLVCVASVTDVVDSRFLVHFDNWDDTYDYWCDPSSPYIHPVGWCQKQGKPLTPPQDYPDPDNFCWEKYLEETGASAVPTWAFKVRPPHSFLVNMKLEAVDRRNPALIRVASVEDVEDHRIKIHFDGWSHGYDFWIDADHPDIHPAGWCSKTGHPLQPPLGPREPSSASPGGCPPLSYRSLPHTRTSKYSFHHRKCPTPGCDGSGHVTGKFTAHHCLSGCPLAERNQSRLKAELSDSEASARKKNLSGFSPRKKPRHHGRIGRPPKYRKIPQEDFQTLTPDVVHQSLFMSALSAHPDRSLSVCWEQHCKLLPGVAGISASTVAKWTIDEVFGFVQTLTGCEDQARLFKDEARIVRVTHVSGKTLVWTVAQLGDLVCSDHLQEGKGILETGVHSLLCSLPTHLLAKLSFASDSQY
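First, the protein-peptide complex forms for 30 min at room temperature (L3MBTL1 50 nM, biotinylated H3K9me1 peptide 75 nM). Next, compounds are pin-transferred and incubated 30 min. Finally, AlphaScreen beads are added and read after 30 min.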
Active calls of the source: *; ? = inconclusive; . = no result given; ! = a repeat was not active; [ ] = dose if it differs, or a comment. Hits are enriched below; roughly 11% of the tested compounds scored in any of these assays. The call rests on the fitted dose curve; in most records, active means well fitted inhibition curve with a large enough effect; inconclusive means small, poorly fitted or top-dose-only effect; inactive means no such curve, though single readings can be large or run the other way. Potency means the concentration at half of the fitted maximal effect.

SMILES | JMJD2A Tudor | HP1b binding inh | G9a inh | BAZ2B inh | L3MBTL1 inh
CCOc1ccc(NC(=S)N2CCN(C/C=C/c3ccccc3)CC2)cc1 | ? | -38% | ? | . | ?
Cc1c(C(=O)Oc2ccc(Br)cc2)sc2ncn(Cc3ccccc3F)c(=O)c12 | 14% | 9% | -5%[59 µM] | 5% | .
Nc1cccc2c3c(oc12)CCCC3 | -28% | 21% | 40µM* | -27% | .
CC(C)Oc1ccc(C(=O)Nc2ccc3oc(-c4ccncc4)nc3c2)cc1 | -21% | 38% | ? | -5% | .
Nc1c(C(=O)Nc2ccc(OC(F)(F)F)cc2)nnn1Cc1ccccc1 | 3% | 38% | 1%[59 µM] | -8% | .
Cc1ccc(-c2nc(S(=O)(=O)c3ccc(C)cc3)c(N3CCN(c4ccccc4)CC3)o2)cc1 | ? | 11% | -16%[59 µM] | ? | .
CC1Cc2ccccc2N1Cc1ccc([N+](=O)[O-])cc1 (centres undefined) | 45µM* | 32µM* | 40µM* | 35µM* | .
CCOC(=O)C1(Cc2cccc(OC)c2)CCN(C2CCOCC2)CC1 | -16% | -13% | 50µM* | 50µM* | -18%
CC1=C(/C=C/C(C)=C/C=C/C(C)=C/C(=O)Nc2ccc(O)cc2)C(C)(C)CCC1 | 50µM* | ? | 13µM*! | -31% | -4%
O=C(Nc1ccccc1F)c1ccc2ncsc2c1 | -10% | 47% | 45µM* | 7% | .
O=S(=O)(NCC(c1ccco1)S(=O)(=O)c1cccs1)c1ccc(F)c(C(F)(F)F)c1 (centres undefined) | -8% | 26% | 3%[59 µM] | -11% | .
O=C(Cn1nc2ccccc2n1)N/N=C/c1cc(Cl)cc([N+](=O)[O-])c1O | 50µM* | -19% | 40µM* | 20µM* | -5%
CC(C)N1C(=O)C(O)(c2c[nH]c3ccccc23)c2ccccc21 (centres undefined) | -21% | 16% | -40%[59 µM] | ? | .
CCC(=O)c1ccccc1OCCN1CCN(CC)CC1 | 14µM* | ? | 14µM* | 35µM* | 12%
CCOC(=O)C1=C(c2ccccc2)N=c2s/c(=C\c3cc(OC)c(OC)c(OC)c3)c(=O)n2C1c1cccs1 (centres undefined) | -20% | 18% | ? | ? | -13%
COc1ccc(NC(=O)C2(c3cccs3)CCOCC2)cc1Cl | -8% | 34% | -17%[59 µM] | -2% | .
CCC(=O)N1CCc2cc(CNC(=O)c3ccc(F)cc3)ccc21 | -8% | 9% | 7%[59 µM] | -4% | .
C=CCn1c2ccccc2c2n[nH]c(=S)nc21 | -32% | 9% | 10µM* | -35% | 0%
O=C(Cc1csc(-c2ccccc2)n1)NCC(=O)Nc1ccc(F)c(F)c1F | -8% | 25% | . | . | 5%
O=C(Cc1ccccc1)Nc1c(C(=O)Nc2ccccc2F)oc2ccccc12 | -1% | 34% | 4%[59 µM] | -7% | .
O=C(c1ccncc1)N1CCC2(CCCN(Cc3nccs3)C2)CC1 | . | . | -9%[12.7 µM] | . | .
FC(F)(F)c1cnc(C(c2ccccn2)c2ncn[nH]2)c(Cl)c1 (centres undefined) | 16µM* | 28% | 44% | 2.5µM* | 8.9µM*
CCC(=O)N(CCC(c1ccccc1)c1ccco1)Cc1cccs1 (centres undefined) | 1% | 31% | 30%[0.501 µM] | ? | 2%
O=C(c1ccc(Cl)c(Cl)c1)N1CCC(=O)N(C(COCc2cccc(C(F)(F)F)c2)Cc2ccccc2)CC1 (centres undefined) | -14% | 28% | 50µM* | -27% | -14%
N#CC1=C(SCc2ccccc2)NC2=C(C(=O)CCC2)C1c1ccc2c(c1)OCO2 (centres undefined) | 45µM* | -2% | 4%[2.33 µM] | -38% | -17%
SMILES | JMJD2A Tudor | HP1b binding inh | G9a inh | BAZ2B inh | L3MBTL1 inh
CCOc1ccc(Nc2n[nH]c(=S)s2)cc1 | ? | -18% | -150% | -9% | -2%
Cc1cc(OCCN2CCC(Cc3ccccc3)CC2)ccc1[N+](=O)[O-] | ? | ? | 40µM* | ? | .
S=C1NC(c2ccccc2)=CC(c2ccccc2)N1 (centres undefined) | -29% | 18% | 32µM* | ? | -4%
COc1ccc(C(=O)Nc2cc(C(=O)c3ccccc3)c(C)oc2=O)cc1 | ? | ? | 8.9µM* | ? | 0%
COc1ccccc1-n1c(SCC(=O)Nc2ccc(F)cc2)nc2c(c1=O)SCC2 | -19% | 19% | 50µM* | -29% | -2%
Cc1cccc(-c2nc3c4c(-c5ccccc5)c(-c5ccccc5)oc4ncn3n2)c1 | -14% | 56% | -22%[59 µM] | -3% | .
O=C(c1noc2c1CCCCC2)N1CCN(c2cccc(C(F)(F)F)c2)CC1 | 19% | 46% | -2%[59 µM] | 18%[57.1 µM] | .
COc1ccc(Cn2c(O)c(C=Nc3ccccc3C(=O)O)c3ccccc3c2=O)cc1 | -34% | -11% | . | 79µM* | -23%
Cc1ccc2c(c1)c1ccc3c(c1n2C)C(=O)C=CC3=O | 6.3µM* | 3.2µM* | 1.6µM* | 10µM* | .
CC(=O)c1ccc2c3c(cccc13)C(=O)N(c1c(C)nn(C)c1C)C2=O | -14% | -1% | 10µM* | -25% | 14%
O=C(c1cccc(Cl)c1)N(Cc1cccc(F)c1)C1CCS(=O)(=O)C1 (centres undefined) | -5% | 25% | -4%[59 µM] | -9% | .
O=C(Nc1nccs1)C1CCCN1S(=O)(=O)c1ccc(F)cc1 (centres undefined) | -12% | 14% | -26%[59 µM] | -3% | ?
O=C(CCCn1cnc2ccccc2c1=O)Nc1ccccc1F | -9% | 18% | 35µM* | 3% | .
COc1ccc(CCNC(=O)CSc2ccccn2)cc1OC | -10% | 9% | 11µM* | ? | .
Cc1cc(C)cc(C(=O)N2CC(=O)Nc3ccc(C)cc3C2c2ccccc2)c1 (centres undefined) | -35% | -1% | 2%[59 µM] | -22% | .
CCc1cccc2c(C(=O)COC(=O)/C=C/c3ccc(O)c(OC)c3)c[nH]c12 | -32% | 2% | 45µM* | -10% | -14%
CNC(=O)c1ccc2nc(Cc3ccccc3)oc2c1 | -5% | 7%[57 µM] | 7%[59 µM] | -10% | .
Cc1ccc(S(=O)(=O)N(Cc2nc(-c3cccc(C)c3)no2)C2CCCCC2)cc1 | 15% | 50% | 18%[59 µM] | -5% | .
CCCOc1ccc(NC(=O)CC2C(=O)N(c3cccc(OC)c3)C(=O)N2CCc2ccncc2)cc1 (centres undefined) | -13% | 25% | -2%[59 µM] | -20% | .
CN(C)S(=O)(=O)c1ccc2c(c1)N(CC(=O)Nc1ccc(F)cc1)C(=O)CS2 | 0% | 18% | -20%[59 µM] | 3% | .
CCCCCNC(=O)C(=O)C1C(=O)Nc2ccccc21 (centres undefined) | ? | 51% | . | 79µM* | .
COc1ccc(NC(C)=O)cc1S(=O)(=O)Nc1ccc(OCc2ccccc2)cc1 | ? | -6% | 45µM* | ? | .
COc1ccccc1C1=Nn2c(nnc2-c2ccccc2OC)SC1 | -8% | . | . | . | .
O=C(Nc1ccncc1)c1ccc2ncsc2c1 | -1% | 39% | 32%[2.33 µM] | 4% | -3%
CC1CCCN(c2nc3ccccc3nc2C(C#N)S(=O)(=O)c2ccccc2)C1 (centres undefined) | -17% | 36% | ? | ? | -6%
